TDP1 block: TDP1 (human) enzyme inhibition | recombinant TDP1, AlphaScreen DNA substrate cleavage | Potency, µM (doses to about 130 µM), inactives show at the top dose activity change, negative = inhibition, usual class: inhibitors | 350,000 tested, 0.28% active | AID 485290; further: on the % scale 0 is the no-effect control and ±100 the full control effect; nearly all actives have a fitted effect of over 40% in size
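Enzyme-compound mixtures sat 15 min at room temperature, followed by a 5 min reaction with 15 nM final substrate and 10 min with AlphaScreen beads. Recombinant human Tdp1 was used at 1 nM final.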
Sfp inh: inhibitors of Bacillus subtilis Sfp phosphopantetheinyl transferase; Potency, µM, without a hit: largest response in the series, negative = inhibition, most hits filed as inhibitors; Q9F4F7; 310,000 tested, 3.5% active; Biochemical Sfp PPTase activity, qHTS; AID 1490;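 further: the enzyme is Sfp with the accession as filed and its product quenches rhodamine fluorescence; 0% = enzyme reaction without inhibitor and -100% = no enzyme wells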
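Fluorescence-quenching assay: 15 nM Sfp-PPTase preincubated 15 min at room temperature with compound, then 5 uM rhodamine-CoA and 12.5 uM BHQ-2-labelled YbbR peptide added. Fluorescence (ex 525/em 598 nm) read at start and after 30 min; difference gives rate.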
HP1b chromo inh: inhibitors of HP1-beta chromodomain binding to methylated histone tails; P83916; AlphaScreen HP1-beta / biotin-H3K9me3 peptide binding; 390,000 tested, 0.56% active; Potency, µM (highest dose often 114 µM), for the others: at the highest dose activity change, negative = inhibition, actives largely listed as inhibitors; further: nearly all actives have a fitted effect of over 70% in size
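Compound inhibition of the preformed complex between 50 nM HP1-beta and 50 nM biotinylated H3K9me3 peptide was read by AlphaScreen. Buffer was PBS pH 7.4 with 0.01% Tween-20. Incubations ran 30 min at room temperature, with 10 ug/mL donor/acceptor beads.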
JMJD2A Tudor: inhibitors of human JMJD2A Tudor domain. Potency, µM (doses to about 114 µM), without a hit: at the highest dose activity change, negative = inhibition, actives largely listed as inhibitors. 390,000 tested, 4.4% active. AlphaScreen JMJD2A-Tudor / H3K4me3 peptide binding. O75164; further: on the % scale 0 is the no-effect control and ±100 the full control effect; nearly all actives have a fitted effect of over 50% in size
Target sequence (O75164 whole entry, looked up, the tested form may be a part): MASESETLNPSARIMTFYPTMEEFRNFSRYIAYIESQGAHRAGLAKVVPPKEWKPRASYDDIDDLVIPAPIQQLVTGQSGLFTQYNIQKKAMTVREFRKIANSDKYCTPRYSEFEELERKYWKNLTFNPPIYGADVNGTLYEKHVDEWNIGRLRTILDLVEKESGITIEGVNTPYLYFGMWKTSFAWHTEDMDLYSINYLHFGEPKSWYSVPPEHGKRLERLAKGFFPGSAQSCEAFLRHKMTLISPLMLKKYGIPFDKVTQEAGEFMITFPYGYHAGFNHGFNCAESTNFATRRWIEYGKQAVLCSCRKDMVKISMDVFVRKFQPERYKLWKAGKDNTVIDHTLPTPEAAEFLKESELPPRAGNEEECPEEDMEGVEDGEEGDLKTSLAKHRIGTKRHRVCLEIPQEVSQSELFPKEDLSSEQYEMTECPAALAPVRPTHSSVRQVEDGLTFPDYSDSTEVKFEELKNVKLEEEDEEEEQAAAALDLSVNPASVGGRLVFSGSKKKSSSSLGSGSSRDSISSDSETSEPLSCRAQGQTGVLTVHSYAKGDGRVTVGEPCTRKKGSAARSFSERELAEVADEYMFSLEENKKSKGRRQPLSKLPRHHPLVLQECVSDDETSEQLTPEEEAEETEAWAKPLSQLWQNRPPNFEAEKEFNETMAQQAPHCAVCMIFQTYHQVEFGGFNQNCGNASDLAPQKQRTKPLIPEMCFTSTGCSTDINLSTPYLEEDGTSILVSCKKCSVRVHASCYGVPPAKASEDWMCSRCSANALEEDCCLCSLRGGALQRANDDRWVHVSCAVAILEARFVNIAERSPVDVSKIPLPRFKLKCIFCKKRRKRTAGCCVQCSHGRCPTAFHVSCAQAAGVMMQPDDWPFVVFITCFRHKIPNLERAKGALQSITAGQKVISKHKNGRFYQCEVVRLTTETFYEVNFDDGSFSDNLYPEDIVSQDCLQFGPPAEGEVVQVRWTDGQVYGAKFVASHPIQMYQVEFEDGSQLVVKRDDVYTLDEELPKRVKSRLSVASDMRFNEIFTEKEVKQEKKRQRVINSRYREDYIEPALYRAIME
G9a block: inhibitors of human histone lysine methyltransferase G9a. AID 504332. Potency, µM (series often up to 102 µM), for inactives: top-dose activity, negative = inhibition, actives largely listed as inhibitors. G9a H3K9 monomethylation, AlphaScreen, 2 h. 350,000 tested, 8.8% active; further: on the % scale 0 is the no-effect control and ±100 the full control effect; nearly all actives have a fitted effect of over 75% in size
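Using a bead-based AlphaScreen, monomethylated H3K9 product from 2 h room-temperature reactions (G9a 20 nM, peptide 500 nM, SAM 20 uM) was detected with 0.5 ug/mL rabbit anti-H3K9me1 antibody.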
BAZ2B block: blocks human BAZ2B | 360,000 tested, 4.4% active | Potency, µM (highest dose often 114 µM), inactives show at the top dose activity change, negative = inhibition, most hits filed as inhibitors | AlphaScreen BAZ2B-H3K14Ac peptide displacement | Q9UIF8; further: on the % scale 0 is the no-effect control and ±100 the full control effect; nearly all actives have a fitted effect of over 60% in size
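In this displacement format the biotinylated H3(5-23) peptide acetylated at Lys14 serves as ligand at 50 nM, with BAZ2B at 50 nM in PBS pH 7.4 containing 0.01% Tween-20. Donor and acceptor beads are 10 ug/mL final.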
* = called active by the depositor; ? = inconclusive; nt = no result shown; [ ] = remark or other dose. Rows were chosen to be rich in hits. Some 12% of all compounds tested hit in one or more screens of this group. The call rests on the fitted dose curve; in most records, active means well fitted curve in the direction sought with a large enough effect; inconclusive means small, poorly fitted or top-dose-only effect, or another doubt; inactive means no such curve, though single readings can be large; an effect the other way counts as inactive or inconclusive. Potency means the concentration at half of the fitted maximal effect.

SMILES | TDP1 block | Sfp inh | HP1b chromo inh | JMJD2A Tudor | G9a block | BAZ2B block
O=C(Nc1ccc(C(=O)N2CCCC2)cc1)C1CCC1 | nt | nt | 22.8% | -13.0% | nt | nt
Cc1c(C)n(C(=O)CSc2nc3ccccc3[nH]2)c2ccccc12 | nt | -0.8% | 2.2% | ? | 50.1µM* | ?
Cc1cccc(S(=O)(=O)NNC(=O)Cc2cccn2C)c1 | 0.0% | 11.7% | -29.8% | 39.8µM* | 50.1µM* | -28.4%
Cc1cc(C(=O)CSc2nnnn2C)c(C)n1C1CC1 | -13.2% | 3.2% | 10.8% | -6.5% | 0.3%[59 µM] | ?
CCOC(=O)c1ccc(NC(=O)c2cnn(-c3ccc(C)cc3C)c2C2CCN(C(=O)OC(C)(C)C)CC2)cc1 | 0.0% | nt | 21.3% | -22.7% | -26.7%[59 µM] | 0.1%[57.1 µM]
COc1ccc2c(c1)c(C(O)CN1CCN(Cc3ccc4c(c3)OCO4)CC1)c(C)n2C (stereo unspecified) | 11.5% | -11.8% | ? | 56.2µM* | 50.1µM* | ?
CCN1CCCc2cc(CN(CCN3CCOCC3)C(=S)Nc3ccc(OC)c(Cl)c3)ccc21 | 5.8% | -1.6% | 18.5% | ? | 50.1µM* | ?
CC(C)(C)NC(=O)CN(C(=O)CS(=O)CC(=O)Nc1ccc(F)cc1)c1ccccc1 (stereo unspecified) | 1.9% | 10.7% | 22.0% | -15.8% | 50.1µM* | 1.8%
Nc1nc(-c2ccc(Cl)cc2)nc(-c2ccc(Cl)cc2)n1 | nt | 3.7% | 73.6% | -3.4% | -7.4%[59 µM] | 2.5%
N[C@H](C(=O)O)[C@@H]1[C@@H](C(=O)O)C1(F)F | -12.2% | 89.1µM* | nt | nt | 31.3%[59 µM] | nt
CN1CCN(C(=S)NC(=O)/C=C/c2cccc3ccccc23)CC1 | 7.4% | 1.1% | 2.1% | ? | -4.2% | -1.4%
Cc1ccc(C(=O)CC2(O)C(=O)N(CCc3ccccc3)c3ccc(Cl)cc32)cc1 (stereo unspecified) | nt | nt | 20.7% | -23.9% | ? | -22.5%
CO[C@H]1COC(=O)[C@H](C)NC(=O)[C@@H](C)COC(=O)[C@H]2CCCN2C(=O)C/C=C\[C@H]1C | 1.6%[21 µM] | 10.3% | nt | nt | nt | nt
Nc1ccc2c(c1)ncn2CCCn1cnc2cc(N)ccc21 | 2.0% | 11.0% | 21.8% | 44.7µM* | -29.0%[59 µM] | 79.4µM*
Cc1nc(SCC(=O)Nc2ccc(Cl)cc2[N+](=O)[O-])nc(C)c1C | 7.1% | -62.9% | ? | ? | 11.2µM* | 44.7µM*
CCOC(=O)c1ccc(NC(=O)CSc2c(C(C)C)cnc3c2c(=O)n(C)c(=O)n3C)cc1 | 0.0% | nt | 20.7%[57 µM] | ? | ? | ?
O=C(Nc1cccc(F)c1)N1CCCC2(CCN(C(=O)c3cnccn3)CC2)C1 | nt | -3.3% | nt | nt | 3.6%[12.7 µM] | nt
Cc1ccc(S(=O)(=O)O)cc1C | 17.2% | 10.9% | nt | nt | 25.8%[59 µM] | nt
CCOc1ccccc1NC(=O)C1=C(C)Nc2ncnn2C1c1sccc1C (stereo unspecified) | 6.5% | nt | 7.7%[57 µM] | -14.7% | -1.6%[59 µM] | ?
O=C(c1ccccc1)c1cnc2ccc(Cl)cc2c1N1CCOCC1 | 4.6% | 7.9% | -1.4% | ? | 50.1µM* | ?
COc1cc(NC(=O)C(C)Oc2ccccc2)ccc1NC(=O)COc1ccccc1 (stereo unspecified) | 1.2% | 16.0% | -7.3% | -20.0% | -9.5% | -16.0%
CCN(CC)S(=O)(=O)c1ccc(C(=O)NCC2CCCCC2)cc1 | 2.4% | 18.1% | -2.4% | -5.0% | -19.9% | 7.5%
O=C(CSc1ccc2nnc(CCNC(=O)c3ccccc3)n2n1)Nc1ccc(F)cc1F | 3.3% | 16.4% | 27.1% | -7.6% | 26.0% | -2.3%
CCCOc1ccc(-c2nc(=S)[nH][nH]2)cc1 | -4.0% | 50.1µM* | -15.6% | ? | nt | -7.9%
Cc1cccc(Cn2ncc3c4sc(C)cc4n(C)c3c2=O)c1 | nt | nt | nt | 11.0% | nt | nt
Cc1ccc(S(=O)(=O)N2CN(CC3CCCO3)c3nc4ccccc4nc32)cc1 (stereo unspecified) | 3.0% | -1.3% | 39.4% | -24.8% | 28.2µM* | -27.9%
CCCCN1C(=O)Cc2c1nc(N)c1c(N)nc(N(CCC)CCC)c(C#N)c21 | 8.7% | 1.6% | ? | -26.4% | 39.8µM* | -33.9%

Assay outcomes from PubChem BioAssay.
